Compound activity deposited in PubChem BioAssay by The Scripps Research Institute Molecular Screening Center.
ABHD5-PLIN5 inh – blocks binding of human ABHD5 to perilipin-5 | AID 602281 | Q00G26+Q8WTS1 | hit rate 0.78% among 360,000 | inhibition, % at 4 µM | Split G. princeps luciferase complementation, luminescence, 4 h;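 active = inhibition above the mean inhibition across every tested compound plus 3 SD, cut at about 22% in these data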
UHRF1 binding – blocks human UHRF1 binding to methylated DNA; hit rate 0.75% among 370,000; Q96T88; inhibition, % at 4.4 µM; UHRF1 binding to methylated oligo, TR-FRET; AID 687016; in the data active = inhibition above about 21%;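 note: UHRF1 SRA domain binding a hemimethylated CpG hairpin DNA probe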
rCAG RNA binder – binds r(CAG) RNA repeats; r(CAG) RNA repeat, TO-PRO-1 dye displacement fluorescence; inhibition, % at 3 µM; hit rate 1.3% among 370,000; AID 651821;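 active = inhibition above the plate cutoff, the mean of all test compounds on that plate plus 3 SD, cut at about 35% in these data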;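 note: higher means more dye released from RNA so lower well fluorescence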
MBD2 inh – inhibitors of human MBD2 binding to methylated oligonucleotide; Q9UBB5; TR-FRET; inhibition, % at 4.4 µM; hit rate 0.31% among 370,000; AID 686964; in the data active = inhibition above about 13%
Target sequence (Q9UBB5 whole entry, looked up): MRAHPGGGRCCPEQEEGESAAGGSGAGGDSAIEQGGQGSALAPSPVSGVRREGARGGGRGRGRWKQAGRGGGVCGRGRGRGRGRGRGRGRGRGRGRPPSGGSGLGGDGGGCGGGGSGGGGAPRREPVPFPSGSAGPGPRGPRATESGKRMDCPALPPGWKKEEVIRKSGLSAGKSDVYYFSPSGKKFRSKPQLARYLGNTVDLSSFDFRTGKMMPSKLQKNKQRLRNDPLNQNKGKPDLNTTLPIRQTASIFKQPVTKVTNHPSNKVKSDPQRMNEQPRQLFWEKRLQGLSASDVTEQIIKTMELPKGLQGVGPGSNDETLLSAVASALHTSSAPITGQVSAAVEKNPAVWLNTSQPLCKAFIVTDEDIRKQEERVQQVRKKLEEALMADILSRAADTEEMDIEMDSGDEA
PRMT1 FP inh – inhibitors of human PRMT1; inhibition, % at 2.79 µM; AID 652257; hit rate 1.3% among 370,000; recombinant PRMT1, activity-based probe fluorescence polarization;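 active = inhibition above about 21% made by adding two undisclosed values, limit read from the data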
Target sequence (Q99873 whole entry, looked up): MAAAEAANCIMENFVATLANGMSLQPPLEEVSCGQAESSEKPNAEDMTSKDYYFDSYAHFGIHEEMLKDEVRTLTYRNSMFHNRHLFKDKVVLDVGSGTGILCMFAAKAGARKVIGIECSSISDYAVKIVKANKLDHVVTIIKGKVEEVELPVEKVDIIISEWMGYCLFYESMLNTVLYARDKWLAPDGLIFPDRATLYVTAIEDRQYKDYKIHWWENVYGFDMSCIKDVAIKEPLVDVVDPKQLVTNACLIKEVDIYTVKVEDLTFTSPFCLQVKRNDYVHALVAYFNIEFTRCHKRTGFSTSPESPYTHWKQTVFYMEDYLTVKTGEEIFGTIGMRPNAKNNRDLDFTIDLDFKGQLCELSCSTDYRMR
LEDGF integ inh – blocks HIV-1 LEDGF/p75-dependent DNA integration | hit rate 0.64% among 370,000 | AID 743269 | TR-FRET IN-LEDGF/p75 DNA integration, Eu/Cy5 | inhibition, % at 3.7 µM;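 active = inhibition above the screen-wide mean plus 3 SD, cut at about 13% in these data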;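 note: signal is the Cy5 over europium emission ratio at 671 and 618 nm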
rCAG binder conf – r(CAG) RNA repeat binding, confirmation; shares compounds with rCAG RNA binder; TO-PRO-1 dye displacement fluorescence; inhibition, % at 3 µM; hit rate 70% among 4,300; AID 652065;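 active = inhibition above a per-plate cutoff, the mean inhibition of sample wells plus 3 SD, cut at about 35% in these data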;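 note: loss of TO-PRO-1 fluorescence as compound displaces dye from 1x1 AA loop RNA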
dCAG dye counter – disrupts DNA CAG TO-PRO-1 complex, flagging rCAG hits | shares compounds with rCAG RNA binder | d(CAG) DNA oligo TO-PRO-1 dye displacement, fluorescence | inhibition, % at 3 µM | hit rate 94% among 4,300 | AID 652068;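 active = inhibition above its plate's cutoff, the mean test-well inhibition plus 3 SD, cut at about 4.8% in these data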;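 note: hits displace the dye from DNA and so lower well fluorescence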
DNA CAG DR – counter-screen for rCAG binders: inhibitors of DNA CAG TO-PRO-1 complex; shares compounds with rCAG RNA binder; DNA CAG/GTC duplex TO-PRO-1 dye displacement fluorescence; IC50, µM; hit rate 20% among 250; AID 686960; in the data active = IC50 below about 10 µM
Numbers stand for hits. Shown are actives, neighbours in structure and some others; about 4.1% of the full set was active somewhere.

Results for CCOc1ccc(-n2c(SC/C=C/c3ccccc3)nnc2-c2cccs2)cc1 ?
UHRF1 binding: inactive; rCAG RNA binder: inactive; MBD2 inh: inactive; PRMT1 FP inh: inactive; LEDGF integ inh: inactive

Results for Cc1cc(NS(=O)(=O)c2ccc(NC(=O)CCCOc3cccc(C)c3C)cc2)no1 ?
ABHD5-PLIN5 inh: inactive; UHRF1 binding: inactive; rCAG RNA binder: 63.1; MBD2 inh: inactive; PRMT1 FP inh: inactive; LEDGF integ inh: inactive; rCAG binder conf: 62.2; dCAG dye counter: 16.9

What do the screens show for `O=C(N/N=C1/CC2CCC1C2)c1cc2ccccc2cc1O` (configuration not stated)?
ABHD5-PLIN5 inh: inactive; UHRF1 binding: inactive; rCAG RNA binder: 51; MBD2 inh: inactive; PRMT1 FP inh: inactive; LEDGF integ inh: inactive; rCAG binder conf: inactive; dCAG dye counter: inactive

What do the screens show for `C=CCSc1nc(-c2ccccc2)c(C#N)c(=O)[nH]1`?
ABHD5-PLIN5 inh: inactive; UHRF1 binding: inactive; rCAG RNA binder: inactive; MBD2 inh: inactive; PRMT1 FP inh: inactive; LEDGF integ inh: inactive

How did O=C(CCN1C(=O)/C(=C/c2ccccc2Cl)SC1=S)NN1CCOCC1 do in these assays?
ABHD5-PLIN5 inh: inactive; UHRF1 binding: inactive; rCAG RNA binder: inactive; MBD2 inh: inactive; PRMT1 FP inh: inactive; LEDGF integ inh: inactive

Results for CC(/C=C1\SC(=S)N(c2ccc(C(=O)O)cc2)C1=O)=C\c1ccccc1 ?
ABHD5-PLIN5 inh: inactive; UHRF1 binding: inactive; rCAG RNA binder: 55; MBD2 inh: inactive; PRMT1 FP inh: inactive; LEDGF integ inh: inactive; rCAG binder conf: 84; dCAG dye counter: 52

Results for C=CCOC(=O)C1=C(C)N=c2sc(=C3C(=O)N(CC(=O)O)c4ccccc43)c(=O)n2C1c1ccc(OC)cc1 (configuration not stated) ?
UHRF1 binding: inactive; rCAG RNA binder: 48.1; MBD2 inh: inactive; PRMT1 FP inh: inactive; LEDGF integ inh: inactive; rCAG binder conf: 75.0; dCAG dye counter: 41.1

Results for O=C(NC(=S)Nc1ccc(S(=O)(=O)Nc2nccs2)cc1)c1ccc(Br)o1 ?
ABHD5-PLIN5 inh: inactive; UHRF1 binding: inactive; rCAG RNA binder: 46.9; MBD2 inh: inactive; PRMT1 FP inh: inactive; LEDGF integ inh: inactive; rCAG binder conf: inactive; dCAG dye counter: 11.9

Results for O=S(=O)(Nc1cc(S(=O)(=O)N2CCCC2)ccc1O)c1ccc(Cl)s1 ?
ABHD5-PLIN5 inh: inactive; UHRF1 binding: inactive; rCAG RNA binder: inactive; MBD2 inh: inactive; PRMT1 FP inh: inactive; LEDGF integ inh: inactive

Results for Cc1ccc(-n2ccc(=O)c(C(=O)Nc3ccc(S(=O)(=O)Nc4onc(C)c4C)cc3)n2)cc1 ?
ABHD5-PLIN5 inh: inactive; UHRF1 binding: inactive; rCAG RNA binder: 59; MBD2 inh: inactive; PRMT1 FP inh: inactive; LEDGF integ inh: inactive; rCAG binder conf: 46; dCAG dye counter: 16

What do the screens show for `CCOc1ccc(Oc2c(Cl)cnn(Cc3cccc4ccccc34)c2=O)cc1`?
UHRF1 binding: inactive; rCAG RNA binder: inactive; MBD2 inh: inactive; PRMT1 FP inh: inactive; LEDGF integ inh: inactive

What do the screens show for `CC1(C(=O)NS(=O)(=O)c2ccc(Cl)cc2)CCN1C(=O)C1(c2ccc(Cl)cc2)CCC1` (configuration not stated)?
ABHD5-PLIN5 inh: inactive; UHRF1 binding: inactive; rCAG RNA binder: 55.3; MBD2 inh: inactive; PRMT1 FP inh: inactive; LEDGF integ inh: inactive; rCAG binder conf: 55.6; dCAG dye counter: 18.1

Results for COc1ccccc1OCc1ccc(C(=O)N(C)C)o1 ?
ABHD5-PLIN5 inh: inactive; UHRF1 binding: inactive; rCAG RNA binder: inactive; MBD2 inh: inactive; PRMT1 FP inh: inactive; LEDGF integ inh: inactive

Results for C[C@@H]1CCN(C2CC2)S(=O)(=O)c2ccc(N3CCC[C@H]3C)cc2O1 ?
UHRF1 binding: inactive; rCAG RNA binder: inactive; MBD2 inh: inactive; PRMT1 FP inh: inactive; LEDGF integ inh: inactive

How did O=C(O)c1ccccc1NC(=O)c1ccccc1Nc1ccccc1 do in these assays?
ABHD5-PLIN5 inh: inactive; UHRF1 binding: inactive; rCAG RNA binder: 83; MBD2 inh: inactive; PRMT1 FP inh: inactive; LEDGF integ inh: inactive; rCAG binder conf: 67; dCAG dye counter: 29

How did Cc1ccccc1OCC(=O)N/N=C/c1sc(=O)n(Cc2cccc(C(=O)O)c2)c1Cl do in these assays?
ABHD5-PLIN5 inh: inactive; UHRF1 binding: inactive; rCAG RNA binder: 46.2; MBD2 inh: inactive; PRMT1 FP inh: inactive; LEDGF integ inh: inactive; rCAG binder conf: 39.7; dCAG dye counter: 10.5

How did O=C(Cc1ccccc1Cl)Nc1ccc(S(=O)(=O)Nc2nccs2)cc1 do in these assays?
ABHD5-PLIN5 inh: inactive; UHRF1 binding: inactive; rCAG RNA binder: inactive; MBD2 inh: inactive; PRMT1 FP inh: inactive; LEDGF integ inh: inactive

Results for C=CCN1[C@@H](C)[C@H](c2ccccc2)Oc2cccc(N3CCCC3)c2S1(=O)=O ?
UHRF1 binding: inactive; rCAG RNA binder: inactive; MBD2 inh: inactive; PRMT1 FP inh: inactive; LEDGF integ inh: inactive

What do the screens show for `N#Cc1c(-c2ccccc2)nc(SCc2ccc(Cl)cc2)[nH]c1=O`?
ABHD5-PLIN5 inh: inactive; UHRF1 binding: inactive; rCAG RNA binder: 83; MBD2 inh: inactive; PRMT1 FP inh: inactive; LEDGF integ inh: inactive; rCAG binder conf: 76; dCAG dye counter: 39

What do the screens show for `Cc1ccc(S(=O)(=O)Nc2ccc3c(c2)C(=O)c2ccccc2-3)cc1`?
ABHD5-PLIN5 inh: inactive; UHRF1 binding: inactive; rCAG RNA binder: 37.1; MBD2 inh: inactive; PRMT1 FP inh: inactive; LEDGF integ inh: inactive; rCAG binder conf: inactive; dCAG dye counter: 7.0

Results for COc1ccc(C(=O)/C=C/c2ccc(N(C)C)cc2)c(OC)c1 ?
ABHD5-PLIN5 inh: inactive; UHRF1 binding: inactive; rCAG RNA binder: inactive; MBD2 inh: inactive; PRMT1 FP inh: inactive; LEDGF integ inh: inactive

What do the screens show for `CCOc1cc(/C=N/Nc2ccc(S(=O)(=O)Nc3ccccc3C(=O)O)cc2[N+](=O)[O-])cc(Cl)c1O`?
ABHD5-PLIN5 inh: inactive; UHRF1 binding: inactive; rCAG RNA binder: 66.7; MBD2 inh: inactive; PRMT1 FP inh: inactive; LEDGF integ inh: inactive; rCAG binder conf: 92.9; dCAG dye counter: 73.5

What do the screens show for `CC1(C(=O)NS(=O)(=O)Cc2ccccc2)CCN1C(=O)C1(c2ccc(Cl)cc2)CCC1` (configuration not stated)?
ABHD5-PLIN5 inh: inactive; UHRF1 binding: inactive; rCAG RNA binder: 40.9; MBD2 inh: inactive; PRMT1 FP inh: inactive; LEDGF integ inh: inactive; rCAG binder conf: inactive; dCAG dye counter: 6.7

How did O=C(Nc1c(C(=O)O)[nH]c2ccc(F)cc12)c1cccc(C(F)(F)F)c1 do in these assays?
ABHD5-PLIN5 inh: inactive; UHRF1 binding: inactive; rCAG RNA binder: 63.0; MBD2 inh: inactive; PRMT1 FP inh: inactive; LEDGF integ inh: inactive; rCAG binder conf: 38.8; dCAG dye counter: 8.8

What do the screens show for `N#Cc1ccc(NC(=O)Cn2c3[n+](c4ccc(C(F)(F)F)cc42)CCCCC3)cc1`?
ABHD5-PLIN5 inh: inactive; UHRF1 binding: inactive; rCAG RNA binder: inactive; MBD2 inh: inactive; PRMT1 FP inh: inactive; LEDGF integ inh: inactive
